Experimental data from PubChem BioAssay (NCI).
About 83,000 compounds went through this panel and 20% of them were active in at least one assay; those are over-represented in the sample as a whole.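 Compound tested at a single concentration for 48 hours in 96-well plates; a percent growth value below 10 was scored as active.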 Values without a mark were called inactive. Active and inactive are the calls of the source.

Legend:
Assay in all cases: NCI-60 one-dose screen, 48 h (100 = growth as untreated, 0 = no growth, -100 = all killed)
Details in all cases: 10 µM unless noted
SK-MEL-2 melanoma = test system: SK-MEL-2 melanoma
EKVX NSCLC = test system: EKVX NSCLC
SN12C renal = test system: SN12C renal
UO-31 renal = test system: UO-31 renal
TK-10 renal = test system: TK-10 renal
ACHN renal = test system: ACHN renal
CAKI-1 renal = test system: CAKI-1 renal
A498 renal = test system: A498 renal
CCRF-CEM leukemia = test system: CCRF-CEM leukemia
SR leukemia = test system: SR leukemia
RPMI-8226 leukemia = test system: RPMI-8226 leukemia
OVCAR-8 ovarian = test system: OVCAR-8 ovarian
OVCAR-5 ovarian = test system: OVCAR-5 ovarian
OVCAR-4 ovarian = test system: OVCAR-4 ovarian
IGROV1 ovarian = test system: IGROV1 ovarian
OVCAR-3 ovarian = test system: OVCAR-3 ovarian
HS 578T breast = test system: HS 578T breast
NCI/ADR-RES ovarian = test system: NCI/ADR-RES ovarian
SK-OV-3 ovarian = test system: SK-OV-3 ovarian
MOLT-4 leukemia = test system: MOLT-4 leukemia

COc1cc(NCC(O)CN(CC(C)C)C2CCCC2)c2ncccc2c1 (centres undefined)
growth (SK-MEL-2 melanoma): 98.3%
growth (EKVX NSCLC): 83.2%
growth (SN12C renal): 86.4%
growth (UO-31 renal): 71.7%
growth (TK-10 renal): 110%
growth (ACHN renal): 80.2%
growth (CAKI-1 renal): 94.6%
growth (A498 renal): 71.5%
growth (CCRF-CEM leukemia): 114%
growth (SR leukemia): 80.1%
growth (RPMI-8226 leukemia): 94.6%
growth (OVCAR-8 ovarian): 86.5%
growth (OVCAR-5 ovarian): 101%
growth (OVCAR-4 ovarian): 42.3%
growth (IGROV1 ovarian): 88.8%
growth (OVCAR-3 ovarian): 63.7%
growth (HS 578T breast): 73.3%
growth (NCI/ADR-RES ovarian): 89.2%

NC(=O)c1ncn(C2OC(CO)C(O)C2O)n1 (centres undefined)
growth (SK-MEL-2 melanoma): 40.7%
growth (EKVX NSCLC): 90.2%
growth (SN12C renal): 82.4%
growth (UO-31 renal): 83.7%
growth (TK-10 renal): 109%
growth (ACHN renal): 90.5%
growth (CAKI-1 renal): 99.2%
growth (A498 renal): 89.1%
growth (CCRF-CEM leukemia): 67.1%
growth (SR leukemia): 73.2%
growth (OVCAR-8 ovarian): 87.5%
growth (OVCAR-5 ovarian): 95.2%
growth (OVCAR-4 ovarian): 87.8%
growth (SK-OV-3 ovarian): 87.9%
growth (IGROV1 ovarian): 4.17% (active)
growth (OVCAR-3 ovarian): 95.1%
growth (HS 578T breast): 86.4%
growth (NCI/ADR-RES ovarian): 88.6%

COc1cc2nnn3c4ncccc4c(N=O)c3c2cc1OC
growth (SK-MEL-2 melanoma): 101%
growth (EKVX NSCLC): 106%
growth (SN12C renal): 81.4%
growth (UO-31 renal): -6.2% (active)
growth (TK-10 renal): 98.8%
growth (ACHN renal): -2.46% (active)
growth (CAKI-1 renal): 74.9%
growth (A498 renal): 174%
growth (CCRF-CEM leukemia): -13.4% (active)
growth (MOLT-4 leukemia): -14.9% (active)
growth (RPMI-8226 leukemia): -11.8% (active)
growth (OVCAR-8 ovarian): 14.3%
growth (OVCAR-5 ovarian): 102%
growth (OVCAR-4 ovarian): 50.3%
growth (SK-OV-3 ovarian): 104%
growth (OVCAR-3 ovarian): 120%
growth (HS 578T breast): 116%
growth (NCI/ADR-RES ovarian): 44.6%

COc1ccc(CNC(=O)COc2ccc(/C=N/Nc3nc4ccccc4s3)cc2)cc1
growth (SK-MEL-2 melanoma): 63.9%
growth (EKVX NSCLC): 52%
growth (SN12C renal): 30.8%
growth (UO-31 renal): 60.7%
growth (TK-10 renal): 86.9%
growth (ACHN renal): 8.13% (active)
growth (CAKI-1 renal): 27.9%
growth (A498 renal): -19.5% (active)
growth (CCRF-CEM leukemia): 62.4%
growth (RPMI-8226 leukemia): 27.3%
growth (OVCAR-8 ovarian): 22.3%
growth (OVCAR-5 ovarian): 66.9%
growth (OVCAR-4 ovarian): -37.5% (active)
growth (IGROV1 ovarian): 28.8%
growth (OVCAR-3 ovarian): 25.3%
growth (HS 578T breast): 13.3%
growth (NCI/ADR-RES ovarian): 23.3%

O=C1CCCCCCCCC(O)C(O)CCCC(c2cccs2)O1 (centres undefined)
growth (SK-MEL-2 melanoma): 120%
growth (EKVX NSCLC): 82.2%
growth (SN12C renal): 106%
growth (UO-31 renal): 75.2%
growth (TK-10 renal): 115%
growth (ACHN renal): 94.8%
growth (CAKI-1 renal): 93.9%
growth (A498 renal): 102%
growth (CCRF-CEM leukemia): 47.4%
growth (SR leukemia): -12.3% (active)
growth (RPMI-8226 leukemia): 87.1%
growth (OVCAR-8 ovarian): 99%
growth (OVCAR-5 ovarian): 95.3%
growth (OVCAR-4 ovarian): 78.8%
growth (SK-OV-3 ovarian): 82.1%
growth (IGROV1 ovarian): 97.8%
growth (OVCAR-3 ovarian): 102%
growth (HS 578T breast): 103%
growth (NCI/ADR-RES ovarian): 91.1%

Cn1c(COC(=O)N2CCCCC2)nc2c(N3CCOCC3)nc(-c3ccccc3)nc21
growth (SK-MEL-2 melanoma): -79.6% (active)
growth (EKVX NSCLC): -59.4% (active)
growth (SN12C renal): -86.1% (active)
growth (UO-31 renal): -99.3% (active)
growth (TK-10 renal): -86.2% (active)
growth (ACHN renal): -100% (active)
growth (CAKI-1 renal): -88% (active)
growth (A498 renal): -21.7% (active)
growth (CCRF-CEM leukemia): -6.4% (active)
growth (SR leukemia): 0.966% (active)
growth (RPMI-8226 leukemia): -29.5% (active)
growth (OVCAR-8 ovarian): -6.61% (active)
growth (OVCAR-5 ovarian): -79.8% (active)
growth (OVCAR-4 ovarian): -78.4% (active)
growth (SK-OV-3 ovarian): 60.2%
growth (IGROV1 ovarian): -80.6% (active)
growth (OVCAR-3 ovarian): -85.3% (active)
growth (HS 578T breast): -36.1% (active)
growth (NCI/ADR-RES ovarian): -8.64% (active)

Cn1ncc2c(Nc3ccccc3Cl)nc(Cl)nc21
growth (SK-MEL-2 melanoma): 123%
growth (EKVX NSCLC): 89.8%
growth (SN12C renal): 92%
growth (UO-31 renal): 101%
growth (TK-10 renal): 119%
growth (ACHN renal): 95.6%
growth (CAKI-1 renal): 99.9%
growth (A498 renal): 178%
growth (CCRF-CEM leukemia): 104%
growth (MOLT-4 leukemia): 125%
growth (RPMI-8226 leukemia): 62.1%
growth (OVCAR-8 ovarian): 113%
growth (OVCAR-5 ovarian): 96.4%
growth (OVCAR-4 ovarian): 96.3%
growth (SK-OV-3 ovarian): 104%
growth (OVCAR-3 ovarian): 164%
growth (HS 578T breast): 136%

C(=N\Nc1ncc(-c2cc3cc4c(cc3o2)OCO4)s1)/c1c[nH]c2ccccc12
growth (SK-MEL-2 melanoma): 51.3%
growth (EKVX NSCLC): 5.32% (active)
growth (SN12C renal): -12.3% (active)
growth (UO-31 renal): -96.5% (active)
growth (TK-10 renal): 22.7%
growth (ACHN renal): -31.4% (active)
growth (CAKI-1 renal): -43.3% (active)
growth (A498 renal): -3.19% (active)
growth (CCRF-CEM leukemia): 2.87% (active)
growth (MOLT-4 leukemia): -23.8% (active)
growth (RPMI-8226 leukemia): -22.4% (active)
growth (OVCAR-8 ovarian): -12.1% (active)
growth (OVCAR-5 ovarian): 9.56% (active)
growth (OVCAR-4 ovarian): -12.9% (active)
growth (IGROV1 ovarian): -43.8% (active)
growth (OVCAR-3 ovarian): -44.4% (active)
growth (HS 578T breast): -6.98% (active)
growth (NCI/ADR-RES ovarian): 10.7%
